# Measured values taken from PubChem BioAssay (NCATS).
# Records with an inconclusive call do not appear. Activity calls are given as the source filed them. Unless noted, calls come from the whole dose curve; as a rule, active = well fitted curve in the direction sought with a large enough effect; inconclusive = small, poorly fitted or top-dose-only effect, or another doubt; inactive = no such curve, though single readings can be large; an effect the other way counts as inactive or inconclusive.
# Key:
# [1] = Quantitative High-Throughput drug screen in 47 multiple myeloma cell lines against the NCATS MIPE library collection: XG1_PLB cell viability assay (AID 1919866); note: nearly all actives have a fitted effect of over 35% in size; note: potency is the fitted concentration of half-maximal effect
# Summary of the method: (§1)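 Plated at 500 cells per well, myeloma lines received MIPE 4.0 compounds by pin tool. Following 48 h culture at 37 °C, CellTiter-Glo luminescence gave viability relative to DMSO and media-only controls.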
# [2] = Quantitative High-Throughput drug screen in 47 multiple myeloma cell lines against the NCATS MIPE library collection: UTMC2_PLB cell viability assay (AID 1919868); details: CellTiter-Glo ATP luminescence, 48 h; viability (% of DMSO control): at 45.8 µM (top of the series) unless noted; note: nearly all actives have a fitted effect of over 55% in size; note: potency is the fitted concentration of half-maximal effect
# Summary of the method: as §1
# [3] = Quantitative High-Throughput drug screen in 47 multiple myeloma cell lines against the NCATS MIPE library collection: PCM6_Riken cell viability assay (AID 1919870); note: nearly all actives have a fitted effect of over 30% in size; note: potency is the fitted concentration of half-maximal effect
# Summary of the method: as §1
# [4] = Quantitative High-Throughput drug screen in 47 multiple myeloma cell lines against the NCATS MIPE library collection: RPMI8226_ATCC cell viability assay (AID 1919871); note: nearly all actives have a fitted effect of over 30% in size; note: potency is the fitted concentration of half-maximal effect
# Summary of the method: as §1
# [5] = Quantitative High-Throughput drug screen in 47 multiple myeloma cell lines against the NCATS MIPE library collection: OPM2_DSMZ cell viability assay (AID 1919872); note: nearly all actives have a fitted effect of over 30% in size; note: potency is the fitted concentration of half-maximal effect
# Summary of the method: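 Myeloma cells (500 per well) were exposed to MIPE 4.0 compounds by pin transfer and incubated 48 hours at 37C, 5% CO2. Viability was read as ATP by CellTiter-Glo luminescence, normalised to DMSO (100%) and media-only (0%) wells.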
# [6] = Quantitative High-Throughput drug screen in 47 multiple myeloma cell lines against the NCATS MIPE library collection: KMS11_JCRBsus cell viability assay (AID 1919873); note: nearly all actives have a fitted effect of over 50% in size; note: potency is the fitted concentration of half-maximal effect
# Summary of the method: as §1
# [7] = Quantitative High-Throughput drug screen in 47 multiple myeloma cell lines against the NCATS MIPE library collection: KMS28BM_JCRB cell viability assay (AID 1919874); note: nearly all actives have a fitted effect of over 35% in size; note: potency is the fitted concentration of half-maximal effect
# Summary of the method: as §1
# [8] = qHTS drug screen for cell cycle checkpoint inhibitors in PARPi-resistant BRCA-mutant ovarian cancer cell lines. (AID 1963452; calls by dose curve); details: PEO1/OlaR viability, CellTiter-Glo luminescence, 96 h, stronger effect = lower value
# Summary of the method: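 PEO1, PEO4 and PEO1/OlaR ovarian cancer cells, 600 per well, exposed 96 h at 37C to a dilution series. Viability read by CellTiter-Glo luminescence, normalized to DMSO and empty wells; activity summarized as Z-AUC.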
# [9] = Quantitative High-Throughput drug screen in 47 multiple myeloma cell lines against the NCATS MIPE library collection: PE2_PLB cell viability assay (AID 1919869); note: nearly all actives have a fitted effect of over 35% in size; note: potency is the fitted concentration of half-maximal effect
# Summary of the method: as §1
# [10] = Quantitative High-Throughput drug screen in 47 multiple myeloma cell lines against the NCATS MIPE library collection: VP6_DJ cell viability assay (AID 1919867); note: potency is the fitted concentration of half-maximal effect; nearly all actives have a fitted effect of over 40% in size
# Summary of the method: as §1
# [11] = qHTS for identification of novel therapeutic agents for treatment of microphthalmiaassociated transcription factor (MiT) renal cell carcinoma (RCC) (AID 1963991; calls by dose curve; note: potency is the fitted concentration of half-maximal effect); details: CellTiter-Glo, 48 h; for z-score: stronger effect = lower value
# Summary of the method: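 Three TFE3-fusion RCC cell lines (UOK109, UOK124, UOK145), 500 cells/well, were exposed to the 1912-compound MIPE 4.0 library for 48 hours at 37 C. Viability was read by CellTiter-Glo luminescence, normalised to DMSO (100%) and empty wells (0%), with 11-concentration curve fits.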
# C2A = experiment: qHTS profiling for inhibitors of Plasmodium falciparum proliferation (AID 504749); note: potency is the fitted concentration of half-maximal effect; nearly all actives have a fitted effect of over 60% in size; details: P. falciparum in erythrocytes, SYBR Green DNA, 72 h; series mostly up to 28.7 µM
# Summary of the method: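 Three-day growth assay of blood-stage parasites in erythrocytes (0.3% parasitemia, 2.5% hematocrit) at 37 C, 5% CO2, quantified by SYBR Green DNA staining after overnight detergent lysis.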
# [12] = measured here: PEO1 parental Z-AUC
# [13] = TFE3-RCC UOK109 viability, measured here: UOK109 Z-AUC
# [14] = TFE3-RCC viability, measured here: UOK124 Z-AUC
# [15] = TFE3-RCC viability, measured here: UOK145 Z-AUC
smiles,measurement,setting,value
COc1ccc(-n2nc(C(N)=O)c3c2C(=O)N(c2ccc(N4CCCCC4=O)cc2)CC3)cc1,Potency,[1],inactive
same,Potency,[2],inactive
same,Potency,[3],inactive
same,Potency,[4],inactive
same,Potency,[5],inactive
same,Potency,[6],inactive
same,Potency,[7],inactive
same,Z-AUC,[8],1.05 (inactive)
same,Z-AUC,[8]; [12],0.968
same,Z-AUC,[8]; measured here: PEO4 Z-AUC,0.601
CC(=O)OCCN1C(=O)c2c(C)nc3ccc(S(=O)(=O)N4CCOCC4)cc3c2C1=O,Potency,[1],inactive
same,Potency,[3],inactive
same,Potency,[4],inactive
same,Potency,[5],inactive
same,Potency,[6],inactive
same,Potency,[7],inactive
same,Z-AUC,[8],1.23 (inactive)
same,Z-AUC,[8]; [12],1.34
same,Z-AUC,[8]; measured here: PEO4 Z-AUC,1.26
COCCOc1ccc2c(c1)ncn2-c1ccc2cccc(N3CCC(N)CC3)c2n1,Potency,[1],0.132 µM (active)
same,Potency,[9],0.372 µM (active)
same,Potency,[3],1.05 µM (active)
same,Potency,[5],1.87 µM (active)
same,Potency,[6],5.26 µM (active)
same,Potency,[7],16.6 µM (active)
same,Z-AUC,[8],0.074 (inactive)
same,Z-AUC,[8]; [12],0.935
same,Z-AUC,[8]; measured here: PEO4 Z-AUC,0.806
COC(=O)c1ccc2c(C(=Nc3ccc(N(C)C(=O)CN4CCN(C)CC4)cc3)c3ccccc3)c(O)[nH]c2c1,Potency,[1],0.662 µM (active)
same,Potency,[2],6.62 µM (active)
same,Potency,[9],10.5 µM (active)
same,Potency,[3],2.96 µM (active)
same,Potency,[4],3.72 µM (active)
Cc1c(Cn2c(C)nc3c(C(=O)O)cc(N4CCOCC4)cc32)cccc1C(F)(F)F,Potency,[1],0.743 µM (active)
same,Potency,[10],4.18 µM (active)
same,Potency,[4],inactive
same,Potency,[5],inactive
same,Potency,[6],inactive
same,Potency,[7],inactive
same,Z-AUC,[8],0.672 (inactive)
same,Z-AUC,[8]; [12],0.875
same,Z-AUC,[8]; measured here: PEO4 Z-AUC,0.3
C[C@@H](Oc1cc(-n2cnc3ccc(CN4CCN(C)CC4)cc32)sc1C(N)=O)c1ccccc1C(F)(F)F,Potency,[1],0.0148 µM (active)
same,Potency,[10],18.7 µM (active)
same,Potency,[3],13.2 µM (active)
same,Potency,[5],0.059 µM (active)
same,Potency,[6],0.0235 µM (active)
same,Z-AUC,[8],-0.926 (inactive)
same,Z-AUC,[8]; [12],-1.54
same,Z-AUC,[8]; measured here: PEO4 Z-AUC,-1.51
same,Potency,"[11]; TFE3-RCC UOK109 viability, active = Z-AUC below -0.8 in all three lines",6.62 µM (active)
same,z-score,[11]; [13],-0.886
same,z-score,[11]; [14],-1.58
same,z-score,[11]; [15],-1.64
N#Cc1c(O)c2c(-c3ccc(-c4ccccc4O)cc3)csc2[nH]c1=O,Potency,[1],inactive
same,Potency,[9],inactive
same,Potency,[3],inactive
same,Potency,[4],inactive
same,Potency,[5],inactive
same,Potency,[6],inactive
same,Z-AUC,[8],0.825 (inactive)
same,Z-AUC,[8]; [12],1.08
same,Z-AUC,[8]; measured here: PEO4 Z-AUC,1.07
same,z-score,[11]; [13],0.657
same,z-score,[11]; [14],0.453
same,z-score,[11]; [15],0.62
CC(C)(C)NC(=O)[C@H]1CN(Cc2cccnc2)CCN1C[C@@H](O)C[C@@H](Cc1ccccc1)C(=O)N[C@H]1c2ccccc2C[C@H]1O,Potency,[1],2.96 µM (active)
same,Potency,[10],7.43 µM (active)
same,Potency,[3],8.33 µM (active)
same,Potency,[6],18.7 µM (active)
same,Potency,C2A,10 µM (active)
C=C1C(=CC=C2CCCC3(C)[C@@H]([C@H](C)C=CC=CC(O)(CC)CC)CC[C@@H]23)C[C@@H](O)C[C@@H]1O (some centres not stated),Potency,[1],20.9 µM (active)
same,Potency,[10],10.5 µM (active)
same,Potency,[3],33.2 µM (active)
same,Potency,[4],26.4 µM (active)
same,Potency,[6],23.5 µM (active)
same,Potency,[7],20.9 µM (active)
C1Cc2[nH]nc(-c3nn[nH]n3)c2C1,Potency,[1],inactive
same,Potency,[9],inactive
same,Potency,[3],inactive
same,Potency,[4],inactive
same,Potency,[5],inactive
same,Potency,[7],inactive
same,Z-AUC,[8],-0.759 (inactive)
same,Z-AUC,[8]; [12],-0.47
same,Z-AUC,[8]; measured here: PEO4 Z-AUC,-0.646
same,z-score,[11]; [13],-0.0239
same,z-score,[11]; [14],0.708
same,z-score,[11]; [15],0.169
CC(=O)SC[C@@H](C)C(=O)N1CCC[C@H]1C(=O)N[C@@H](Cc1ccccc1)C(=O)O,Potency,[1],inactive
same,Potency,[9],inactive
same,Potency,[3],inactive
same,Potency,[6],inactive
same,Potency,[7],inactive
Clc1cccc(-c2nnnn2Cc2cccnc2)c1Cl,Potency,[1],18.7 µM (active)
same,Potency,[2],inactive
same,Potency,[5],inactive
same,Potency,[7],inactive
same,z-score,[11]; [13],0.93
same,z-score,[11]; [14],0.545
same,z-score,[11]; [15],0.374
O=C1CCC[C@@H]2[C@H]3CCC[N+]4([O-])CCC[C@@H](CN12)[C@@H]34 (some centres not stated),Potency,[1],inactive
same,Potency,[10],6.62 µM (active)
same,Potency,[3],inactive
same,Potency,[5],inactive
same,z-score,[11]; [13],0.308
same,z-score,[11]; [14],0.251
same,z-score,[11]; [15],0.512
COc1ccc(CC2c3cc(OC)c(OC)cc3CC[N+]2(C)CCC(=O)OCCCCCOC(=O)CC[N+]2(C)CCc3cc(OC)c(OC)cc3C2Cc2ccc(OC)c(OC)c2)cc1OC (configuration not stated),Potency,[1],1.46 µM (active)
same,viability (% of control),[9],81% [at 5.15 µM] (inactive)
same,viability (% of DMSO),[5],116% [at 5.15 µM] (inactive)
same,viability (% of control),[6],114% [at 5.15 µM] (inactive)
same,"viability, % of control",[7],110% [at 5.15 µM] (inactive)
same,Z-AUC,[8],0.349 (inactive)
same,Z-AUC,[8]; [12],0.569
same,Z-AUC,[8]; measured here: PEO4 Z-AUC,0.213
same,z-score,[11]; [13],1.41
same,z-score,[11]; [14],1.48
same,z-score,[11]; [15],1.15
CCCn1c(=O)c2[nH]c(-c3cnn(Cc4cccc(C(F)(F)F)c4)c3)nc2n(CC)c1=O,Potency,[1],inactive
same,Potency,[2],inactive
same,Potency,[3],inactive
same,Potency,[4],7.43 µM (active)
same,Potency,[6],inactive
same,Potency,[7],inactive
same,Z-AUC,[8],1.35 (inactive)
same,Z-AUC,[8]; [12],1.45
same,Z-AUC,[8]; measured here: PEO4 Z-AUC,1.33
same,z-score,[11]; [13],0.85
same,z-score,[11]; [14],0.351
same,z-score,[11]; [15],0.744
Cn1c(CNc2ccc(C(=N)N)cc2)nc2cc(C(=O)N(CCC(=O)O)c3ccccn3)ccc21,Potency,[1],inactive
same,Potency,[3],inactive
same,Potency,[4],inactive
same,Potency,[5],inactive
same,Potency,[6],inactive
same,Potency,[7],inactive
same,Z-AUC,[8],3.54 (inactive)
same,Z-AUC,[8]; [12],3.55
same,Z-AUC,[8]; measured here: PEO4 Z-AUC,3.92
same,z-score,[11]; [13],1.13
same,z-score,[11]; [14],1.05
same,z-score,[11]; [15],1.25
COc1cc2ncn(-c3cc(OCc4ccccc4C(F)(F)F)c(C(N)=O)s3)c2cc1OC,Potency,[1],0.209 µM (active)
same,Potency,[10],18.7 µM (active)
same,Potency,[3],5.9 µM (active)
same,Potency,[4],5.26 µM (active)
same,Potency,[6],0.296 µM (active)
same,Potency,[7],0.526 µM (active)
same,Z-AUC,[8],-1.24 (inactive)
same,Z-AUC,[8]; [12],-0.678
same,Z-AUC,[8]; measured here: PEO4 Z-AUC,-1.55
